Mdm2 MdmX PPI – disrupts the human Mdm2-MdmX interaction; O15151+Q00987; SaOS-2 split-luciferase Mdm2/MdmX complementation, luminescence; inhibition, % at 8 µM; actives 3% (n = 330,000); AID 485346;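 active = inhibition of at least 50% at 8 µM in the primary screen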
Target sequence (O15151 whole entry, looked up): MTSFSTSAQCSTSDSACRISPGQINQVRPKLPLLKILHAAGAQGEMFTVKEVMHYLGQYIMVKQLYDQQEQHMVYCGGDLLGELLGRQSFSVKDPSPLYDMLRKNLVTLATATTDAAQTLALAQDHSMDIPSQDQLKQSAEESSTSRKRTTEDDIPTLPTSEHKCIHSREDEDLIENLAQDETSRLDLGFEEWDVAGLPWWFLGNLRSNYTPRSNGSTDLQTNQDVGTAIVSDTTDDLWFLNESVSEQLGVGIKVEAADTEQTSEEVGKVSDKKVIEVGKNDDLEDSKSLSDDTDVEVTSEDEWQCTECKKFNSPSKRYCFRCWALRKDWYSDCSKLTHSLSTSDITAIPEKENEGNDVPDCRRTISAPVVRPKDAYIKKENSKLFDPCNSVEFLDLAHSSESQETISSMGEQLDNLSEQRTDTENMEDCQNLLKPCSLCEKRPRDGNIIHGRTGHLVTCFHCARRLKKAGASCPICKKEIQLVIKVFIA
Target sequence (Q00987 whole entry, looked up): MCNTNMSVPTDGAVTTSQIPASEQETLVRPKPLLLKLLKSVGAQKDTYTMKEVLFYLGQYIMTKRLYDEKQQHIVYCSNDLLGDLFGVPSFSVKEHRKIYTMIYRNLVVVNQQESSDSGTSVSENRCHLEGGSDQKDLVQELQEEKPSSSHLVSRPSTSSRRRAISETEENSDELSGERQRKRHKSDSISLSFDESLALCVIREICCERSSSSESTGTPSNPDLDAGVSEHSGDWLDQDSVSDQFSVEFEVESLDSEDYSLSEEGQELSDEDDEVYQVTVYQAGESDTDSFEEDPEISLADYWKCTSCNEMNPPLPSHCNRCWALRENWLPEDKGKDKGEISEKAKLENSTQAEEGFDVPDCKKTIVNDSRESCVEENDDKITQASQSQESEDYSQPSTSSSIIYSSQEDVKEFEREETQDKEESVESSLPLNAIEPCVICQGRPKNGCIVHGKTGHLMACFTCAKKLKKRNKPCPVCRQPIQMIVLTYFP
Beta cell apopt – blocks beta cell apoptosis; INS-1E cytokine-induced death, ATP luminescence, 48 h; percent of positive-control rescue, neutral wells zero; protection from apoptosis, % (test concentration not listed); actives 0.8% (n = 300,000); AID 435005;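 active = Every replicate reaches about 75%, or at least half do and their mean reaches it too, limit read from the data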;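 note: higher means more ATP so stronger rescue from cytokine killing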
SKKanGAS inh – inhibitors of SKKanGAS S. pyogenes growth in kanamycin (SK-promoter or general growth effect). BacTiter-Glo, 6 h. AID 1662. inhibition, % at 7.5 µM. actives 1.3% (n = 300,000);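 active = mean replicate score, as percent of positive control median, at least 50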;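 note: strain carries kanamycin resistance gene driven by streptokinase promoter and grows in 40 µg/ml kanamycin; loss of luminescence reflects streptokinase promoter inhibition or plain growth inhibition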
MPTP block – blocks calcium-induced mitochondrial swelling | isolated mouse mitochondria, Ca2+ swelling absorbance, 30 min | inhibition, % at 10 µM | actives 1.4% (n = 360,000);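 active = inhibition of 50% or more, scaled per plate between neutral and stimulator controls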
CSC inhib – cancer stem cell inhibition | cancer stem cell-like cells viability, luminescence | AID 2717 | inhibition, % at 7.5 µM | actives 1.1% (n = 300,000); in the data active = inhibition above about 75%; tested in HMLE shEcad cells
Calb FLC – affects C. albicans growth with fluconazole; C. albicans CaCi-2 (fluconazole-resistant clinical isolate) + fluconazole, Alamar Blue growth, 48 h; growth inhibition, % (test concentration not listed); actives 0.57% (n = 300,000); AID 1979;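 active = growth inhibition above about 58% in most replicates, limit read from the data, passing the limit was not always enough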;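 note: all wells also contain fluconazole at 8 µg/ml as a sub-toxic cotreatment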
Mdm2 MdmX conf – human Mdm2/MdmX binding inhibition, confirmed. shares compounds with Mdm2 MdmX PPI. luminescent assay. inhibition, % at 8 µM. actives 55% (n = 10,000). AID 489028; in the data active = inhibition above about 40%
FLuc counter – counter-screen for Mdm2/MdmX inhibitors: full-length luciferase | shares compounds with Mdm2 MdmX PPI | SaOS-2 full-length luciferase counterscreen, luminescence | inhibition, % at 8 µM | actives 77% (n = 6,200);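 active = mean inhibition at 8 µM reaching about 37%, which flags the compound as non-specific, limit read from the data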;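 note: p53-null SaOS-2 cells with luciferase driven by a doxycycline-inducible promoter; compound on cells about two nights before reading with doxycycline added after day one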
Numbers stand for hits; - = inactive; ? = inconclusive; . = no result given. Only some compounds are listed: those with a hit (about 5.4% of all), similar ones and a draw of the others.

SMILES	Mdm2 MdmX PPI	Beta cell apopt	SKKanGAS inh	MPTP block	CSC inhib	Calb FLC	Mdm2 MdmX conf	FLuc counter
CC1CCN(c2c(NCc3ccc(C(=O)N4c5ccccc5CC4C)cc3)c(=O)c2=O)CC1 (stereo unspecified)	-	-	-	-	-	-	.	.
O=C(NNc1c2ccccc2nc2ccccc12)C(O)c1ccccc1 (stereo unspecified)	78	-	-	-	-	-	82	-
Cc1ccc(S(=O)(=O)N(CC(=O)N/N=C/c2cccc(Cl)c2)c2cccc3cccnc23)cc1	66	-	-	-	-	-	-	.
CCOc1ccc(C(=O)COC(=O)Cc2n[nH]c(=O)c3ccccc23)cc1	57	-	-	-	-	-	75	51
N#Cc1c(N)nc(-c2ccccc2)nc1-c1ccccc1	56	-	-	-	-	-	-	.
Cc1ccc(NC(=O)c2cc(C)n(-c3cccc(C)c3)c2C)cc1	-	-	-	-	-	-	.	.
O=C(NCC1CCCO1)c1c(O)c2cccc3c2n(c1=O)CC3 (stereo unspecified)	69	-	-	-	-	-	69	55
COc1cccc(-c2cnc3c(NC=O)cc(-c4cc(C)c(O)c(C)c4)cn23)c1	.	.	.	-	.	.	.	.
Cc1ccc(-c2nc(C(=O)NCCCN(C)C)cc3c2[nH]c2ccccc23)cc1	66	-	-	-	-	-	-	.
CC(Oc1ccc(Br)cc1)C(=O)Nc1ccncc1 (stereo unspecified)	-	-	-	-	-	-	.	.
CN1CCN(C(=O)c2cc([N+](=O)[O-])cc([N+](=O)[O-])c2)CC1	-	-	-	-	-	-	.	.
CC(=O)Nc1ccc(S(=O)(=O)Oc2cccc(N3C(=O)C4CC=CCC4C3=O)c2)cc1 (stereo unspecified)	-	-	-	-	-	-	.	.
N/C(=N\OC(=O)c1ccc2ccccc2c1)c1ccccc1Cl	100.3	-	-	-	-	-	68.0	77.5
COc1ccccc1C(CNC(=O)C(C)(C)Oc1ccc(Cl)cc1)N1CCCC1 (stereo unspecified)	-	-	-	-	-	-	.	.
COc1ccc(NC(=O)CN(C)C(=O)c2c(C)nn(-c3ccccc3)c2Cl)cc1	-	-	-	-	-	-	.	.
CCCC(=O)NC(c1ccccc1)c1ccc2cccnc2c1O (stereo unspecified)	79	99	-	-	108	86	89	49
Cc1cccc2sc(N(CCN(C)C)C(=O)/C=C/c3cccs3)nc12	63	-	-	-	-	-	-	.
C=CCn1c(O)c(N=NC(=S)Nc2cccc(OC)c2)c2ccccc21	58.3	-	87.1	-	-	-	40.0	48.2
Cc1cccc(/C=C2/Sc3ccc(C(=O)NCCN4CCCC4)cc3NC2=O)c1	71.7	-	-	-	-	-	-	.
N#CCCN(C(=O)CCl)c1cccc(Cl)c1	100.3	-	-	-	-	-	91.7	53.8
Cc1nn(-c2ccccc2)c(C)c1/C=N/NC(=O)c1ccc(F)cc1	-	-	-	-	-	-	.	.
COc1ccc2[nH]c3c(c2c1)CCN1C(=O)C(CC(=O)NCC24CC5CC(CC(C5)C2)C4)C[C@H](C(=O)N2CCOCC2)[C@@]31CCC1CCCC1 (stereo partly specified)	77	.	.	-	.	.	68	43
Cn1nc(-c2ccc(Cl)cc2)c2cc(C(=O)N3CCN(c4ccccn4)CC3)sc21	55	-	-	-	-	-	-	.
NS(=O)(=O)c1ccc(CCNC(=O)C(=O)c2cn(CC(=O)N3CCOCC3)c3ccccc23)cc1	-	-	-	-	-	-	.	.
CCOc1ccccc1NCc1cc(=O)oc2cc(C)c(O)cc12	-	-	-	-	-	-	.	.
SMILES	Mdm2 MdmX PPI	Beta cell apopt	SKKanGAS inh	MPTP block	CSC inhib	Calb FLC	Mdm2 MdmX conf	FLuc counter
Cc1nn(-c2ccccc2)c(C)c1C(=O)NCCc1ccccc1	-	-	-	-	-	-	.	.
O=C(Oc1c(-c2ccccc2)c(=O)n2c3c(cccc13)CC2)c1ccco1	54	-	-	-	-	-	-	.
Cc1ccccc1C(=O)O/N=C/c1c(N2CCOCC2)n(C)c2ccccc12	53.2	-	-	-	-	107.2	-	.
CCc1ccc2c(c1)C(=O)c1ccccc1C2=O	-	-	-	-	-	-	.	.
O=C(CN1C(=O)S/C(=C\C=C\c2ccccc2)C1=O)Nc1cccc(O)c1	99.3	-	-	-	93.0	?	-	.
CC(=O)N1CCc2c(sc(NC(=O)c3ccc([N+](=O)[O-])o3)c2C#N)C1	.	.	-	-	.	-	.	.
CCCNC(=O)/C(=C/c1cn(S(=O)(=O)N(C)C)c2ccccc12)NC(=O)c1ccc(OC)cc1	-	-	-	-	-	-	.	.
CCN(CC(=O)Nc1cc(Cl)ccc1C)C(=O)c1ccc(=O)n(Cc2ccccc2)n1	-	.	-	-	-	-	.	.
CC(C)[C@H](NC(=O)NCCC1=CCCCC1)C(=O)O	-	-	-	-	-	-	.	.
O=C(CSC1=N/C(=C/c2ccc(Cl)c(Cl)c2)C(=O)N1c1ccccc1F)NC1CC1	-	-	-	-	-	-	.	.
CCOC(=O)c1sc2nc(C)nc(NCCc3ccccn3)c2c1C	-	-	-	-	-	-	.	.
CCOC(=O)c1c(NC(=O)CN2CCN(C(=O)c3ccco3)CC2)sc2c1CCCC2	56.3	-	-	-	-	102.7	-	.
O=C(c1cccs1)c1no[n+]([O-])c1C(=O)c1cccs1	95	-	-	-	-	-	-	.
Cc1cccc(/C=C/c2onc(C)c2[N+](=O)[O-])n1	100	-	-	.	-	-	71	-
C=CC(=O)Nc1cccc(Oc2ncnc3[nH]cc(-c4cnc5ccccc5c4)c23)c1	93	-	.	-	.	.	79	59
CCNc1nc(NCC)nc(N/N=C/c2ccc(N(C)C)cc2)n1	-	-	-	-	-	-	.	.
COc1ccc(NC(=O)CSc2ccc3c4c(cccc24)C(=O)c2ccccc2-3)cc1	57.6	-	-	-	-	-	-	.
COc1ccc(NC(=O)CSc2nc(C3CC3)nc3ccccc23)c(OC)c1	-	-	-	-	-	-	.	.
Cn1c(=O)c(C(=O)NNC(=O)c2ccc(Br)cc2)c(O)c2ccccc21	54	-	92	-	?	-	-	.
Clc1ccc(-c2csc3ncnc(NCCN4CCOCC4)c23)cc1	-	-	-	-	-	-	.	.

Source: PubChem (several laboratories)
